From the supplement of paper PMC13380429

Tests used:
[1] = test system: Vero E6 infected with SARS-CoV-2; test: morphology score (similarity to uninfected cells); higher = more like uninfected cells; conditions: 24 h
[2] = test system: Vero E6 infected with SARS-CoV-2; test: SARS-CoV-2 infection rate relative to infected DMSO; higher = more infection, active = 60 or less; conditions: 24 h

SMILES | morphology score [1] | SARS-CoV-2 infection rate [2]
CN(C)CCCSc1ccccc1NC(=O)/C=C/c1ccccc1 [cinanserin] (10 µM) | 0.164 | 92% (inactive)
CN1CCCCC1CCN1c2ccccc2Sc2ccc([S+](C)[O-])cc21 (centres undefined) [mesoridazine] (10 µM) | 0.323 | 91% (inactive)
COc1cc(CNC(=O)CCCC/C=C/C(C)C)ccc1O [capsaicin] (10 µM) | 0.0697 | 107% (inactive)
CC(=O)O[C@H]1C[C@H](O[C@H]2[C@@H](O)C[C@H](O[C@H]3[C@@H](O)C[C@H](O[C@H]4CC[C@@]5(C)[C@H](CC[C@@H]6[C@@H]5C[C@@H](O)[C@]5(C)[C@@H](C7=CC(=O)OC7)CC[C@]65O)C4)O[C@@H]3C)O[C@@H]2C)O[C@H](C)[C@H]1O[C@@H]1O[C@H](CO)[C@@H](O)[C@H](O)[C@H]1O [lanatoside-C] (0.833333 µM) | -0.0895 | 102% (inactive)
O=C(Nc1cccnc1)c1cc(-c2ccnc(F)c2)ccc1OCc1ccccc1 (10 µM) | -0.0646 | 114% (inactive)
CCCN(CCC)C(=O)C(CCC(=O)OCCCN1CCN(CCOC(=O)Cc2c(C)n(C(=O)c3ccc(Cl)cc3)c3ccc(OC)cc23)CC1)NC(=O)c1ccccc1 (centres undefined) [proglumetacin] (10 µM) | 0.0923 | 99.5% (inactive)
C=CCN1C[C@H](C(=O)N(CCCN(C)C)C(=O)NCC)C[C@@H]2c3cccc4[nH]cc(c34)C[C@H]21 [cabergoline] (10 µM) | 0.0903 | 104% (inactive)
Cc1cccc(C)c1NC1=NCCCS1 [xylazine] (10 µM) | 0.241 | 108% (inactive)
O=C1NCCNC1c1cccs1 (centres undefined) [tenilsetam] (10 µM) | 0.095 | 106% (inactive)
C[C@H]1NC(=O)NC1=O [5-methylhydantoin-(D)] (10 µM) | 0.121 | 102% (inactive)
CCC(=O)c1ccc(OCC(O)CN2CCN(c3ccccc3)CC2)cc1 (centres undefined) [centpropazine] (10 µM) | 0.0954 | 93.5% (inactive)
Cc1cccc(NC(=O)c2ccc(C(F)(F)F)cc2C(=O)O)n1 (10 µM) | -0.208 | 109% (inactive)
